# GSH fluor – compound fluoresces at 488/530 nm on GSH beads; GSH beads flow cytometry, compound fluorescence 488/530 nm; hits give high values; fluorescence (KMESF) at 10 µM; 0.25% of 190,000 active; AID 1776; in the data active = fluorescence above about 89;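 note: glutathione beads carrying GST-tagged Bcl family fusion proteins plus one bare bead set; values are compound well signal with DMSO vehicle wells as background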
# RGS8-Gao – regulators of human RGS8-Galphao interaction. P09471. multiplexed bead flow cytometry, RGS8-Galphao binding; actives lie on both sides. 0.34% of 220,000 active. response (percent of control binding), % at 10 µM. AID 1423; in the data active = response below about 60% or above about 140%; inactive = in between;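 note: Galphao activated as the GDP aluminium fluoride complex binding bead-coupled RGS8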
# Target sequence (P09471 whole entry, looked up): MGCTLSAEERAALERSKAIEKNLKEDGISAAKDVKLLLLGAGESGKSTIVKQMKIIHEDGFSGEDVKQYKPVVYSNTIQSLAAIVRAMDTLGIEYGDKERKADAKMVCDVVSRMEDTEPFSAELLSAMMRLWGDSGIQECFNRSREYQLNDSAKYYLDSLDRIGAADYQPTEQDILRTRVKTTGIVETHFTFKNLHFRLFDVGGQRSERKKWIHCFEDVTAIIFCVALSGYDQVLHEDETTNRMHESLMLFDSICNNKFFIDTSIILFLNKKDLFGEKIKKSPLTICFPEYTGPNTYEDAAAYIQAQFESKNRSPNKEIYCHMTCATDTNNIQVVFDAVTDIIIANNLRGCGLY
# RGS7-Gao reg – human RGS7-Galphao interaction regulation; binding response (% of control), % at 10 µM; 0.35% of 220,000 active; Multiplexed bead flow cytometry, RGS7-Galphao binding; actives lie on both sides; P09471; AID 1439; in the data active = binding response below about 49% or above about 150%; inconclusive = no clear call, values can overlap the other calls; inactive = in between;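 note: fluorescent Galphao held in activated GDP-AlF4 state binding bead-coupled RGS7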
# Avidin bead fluor – avidin bead compound fluorescence profile; 0.38% of 220,000 active; fluorescence (KMESF) at 10 µM; Avidin beads, compound fluorescence 488/530 nm, flow cytometry; hits give high values; AID 1775; in the data active = fluorescence above about 47
# RGS16-Gao – RGS16-Galphao interaction regulator (human) | O15492+P09471 | bead-based flow cytometry RGS16-Galphao binding, fluorescence; actives lie on both sides | binding response (% of control), % at 10 µM | 0.38% of 220,000 active | AID 1441;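 note: Galphao activated by GDP with aluminum fluoride before binding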
# RGS4-Gao reg – human RGS4-Galphao interaction regulation; Multiplexed bead flow cytometry, RGS4-Galphao binding; actives lie on both sides; binding response (% of control), % at 10 µM; 0.33% of 220,000 active; in the data active = binding response below about 49% or above about 150%; inactive = in between;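 note: fluorescent Galphao activated with aluminum fluoride binding bead-coupled RGS4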
# RGS4-Gao HTS – RGS4-Galphao interaction regulator (human) | shares compounds with RGS16-Gao | multiplexed bead flow cytometry, RGS–Galpha-o binding | RGS4–Galpha-o binding response, % at 10 µM | 99% of 1,600 active | AID 1504;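 note: fluorescently labeled Galpha-o bound to GDP with aluminium fluoride binding biotinylated RGS beads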
# Target sequence (P09471 whole entry, looked up): as above
# Target sequence (P49798 whole entry, looked up): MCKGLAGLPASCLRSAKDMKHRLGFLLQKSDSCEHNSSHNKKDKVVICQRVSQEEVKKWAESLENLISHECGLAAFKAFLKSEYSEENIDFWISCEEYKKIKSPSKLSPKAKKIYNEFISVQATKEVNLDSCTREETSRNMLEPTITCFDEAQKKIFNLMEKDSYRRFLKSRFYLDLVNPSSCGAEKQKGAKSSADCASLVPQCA
# Biotin-avidin – interferes with biotinylated probe binding to avidin beads | shares compounds with RGS16-Gao | streptavidin beads, fluorescein-biotin binding, flow cytometry | inhibition, % at 10 µM | 1,700 tested, under 10 active | AID 1783;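 active = inhibition above 50%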;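 note: median green fluorescence of gated singlet beads compared with DMSO control wells; 0% = DMSO wells and 100% = complete loss of bead fluorescence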
# RGS8-Gao single – RGS8-Galphao interaction regulation, single point confirmation | bead-based flow cytometry RGS8-Galphao binding, fluorescence; actives lie on both sides | binding response (% of control), % at 10 µM | shares compounds with RGS16-Gao | 3% of 1,700 active; in the data active = binding response below about 72% or above about 130%; inactive = in between;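 note: Galphao activated as GDP AlF4 complex before binding bead RGS8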
# RGS7-Gao single – confirmation of regulators of human RGS7-Galphao interaction; response (percent of control binding), % at 10 µM; 7.8% of 1,700 active; bead-based flow cytometry RGS7-Galphao binding; actives lie on both sides; shares compounds with RGS16-Gao; in the data active = response below about 75% or above about 130%; inactive = in between;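 note: fluorescent Galphao activated with GDP and aluminum fluoride binding bead-coupled RGS7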
# RGS16-Gao single – confirmation of regulators of human RGS16-Galphao interaction; shares compounds with RGS16-Gao; bead-based flow cytometry, RGS16-Galphao binding; actives lie on both sides; response (% of control binding), % at 10 µM; 4% of 1,700 active; AID 1838; in the data active = response below about 74% or above about 130%; inactive = in between;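 note: Galphao activated as the GDP aluminium fluoride complex binding bead-coupled RGS16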
# RGS4-Gao confirm – confirmation of regulators of human RGS4-Galphao interaction; shares compounds with RGS16-Gao; RGS4-Galphao binding, multiplexed bead flow cytometry; actives lie on both sides; binding response (% of control), % at 10 µM; 4% of 1,700 active; in the data active = binding response below about 74% or above about 130%; inactive = in between
# RGS19-Gao conf – confirmation of regulators of human RGS19-Galphao interaction | shares compounds with RGS16-Gao | bead-based flow cytometry RGS19-Galphao binding; actives lie on both sides | response (percent of control binding), % at 10 µM | 5% of 1,700 active | AID 1841; in the data active = response below about 50% or above about 160%; inactive = in between;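 note: 100% = no compound control and 0% = blank background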
# Starred values were filed as active, the others as inactive; i = inactive; ? = inconclusive; / = no result shown; [ ] = another dose, or the depositor's remark. An excerpt weighted towards active compounds, which were near 1.2% of everything screened. Unless noted, the rule behind the calls is not given here.
SMILES,GSH fluor,RGS8-Gao,RGS7-Gao reg,Avidin bead fluor,RGS16-Gao,RGS4-Gao reg,Biotin-avidin,RGS8-Gao single,RGS7-Gao single,RGS16-Gao single,RGS4-Gao confirm,RGS19-Gao conf,others
CC(C)(C)c1ccccc1OCCCCCn1ccnc1,14,103,97,9,104,104,/,/,/,/,/,/,
COC(=O)c1cc(NC(=O)c2ccccc2)c(=O)oc1/C=C/Nc1ccc(Oc2ccccc2)cc1,161*,114,211*[activator],80*,205*[activator],215*[activator],-1,125*[activator],399*[activator],260*[activator],284*[activator],420*[activator],
CCS(=O)CC(=O)Nc1c(-c2ccccc2)oc2ccccc2c1=O (configuration not stated),/,100,?,7,102,102,/,/,/,/,/,/,
Cc1ccc(C2=N/C(=C\N3CCCCC3)C(=O)O2)cc1,31,115,169*[activator],89*,204*[activator],198*[activator],-2,101,101,101,103,99,
O=C(Nc1c(C(=O)Nc2ccccc2)cnn1-c1ccccc1)c1ccco1,5,89,93,4,58,93,/,/,/,/,/,/,
O=C(NC12CC3CC(CC(C3)C1)C2)c1cc([N+](=O)[O-])ccc1N1CCOCC1,23,98,98,4,104,97,/,/,/,/,/,/,
COc1ccc(CN2CCc3ccccc3C2)c(OC)c1,/,101,?,7,102,101,/,/,/,/,/,/,
Cc1cc(Oc2ccc(C#N)cc2)nc(N2CCOCC2)n1,12,55*,43*,24,45,41*,0,100,84,97,89,107,
COc1ccc(OC)c(/C=C2\SC(=S)N(Cc3cccnc3)C2=O)c1,9,84,88,5,14*,89,-1,108,112,103,103,105,RGS4-Gao HTS=89*
Cc1nc(SCc2nc3ccccc3[nH]2)c2oc3ccccc3c2n1,19,102,167*[activator],133*,129,128,/,/,/,/,/,/,RGS4-Gao HTS=128*
CCCCSc1nnc(CCNC(=O)OC(C)(C)C)o1,/,99,?,7,102,102,/,/,/,/,/,/,
CCOCC(=O)Nc1c(C)n(C)n(-c2ccccc2)c1=O,31,102,106,14,107,105,/,/,/,/,/,/,
CCc1noc(C)c1C(=O)Nc1nnc(C2CCCCC2)s1,10,101,100,10,103,105,/,/,/,/,/,/,
O=C(CN1CCN(Cc2ccc(Cl)cc2)C1=O)NCCCN1CCN(c2ccc(F)cc2)CC1,24,95,97,17,97,95,/,/,/,/,/,/,
Cc1ccc2nc(C)c3c(c2c1)COC3,11,17*,-40*,-3,79,-73*,-1,111,99,115,102,107,
COc1cccc(NC(=O)c2ccccc2-c2nc(-c3ccc(F)cc3)no2)c1,33,/,/,/,/,/,0,100,97,103,102,98,
Cc1c(N2CCCC2)cc2c(c1NC(=O)c1ccccc1Cl)C(C)(C)CC2(C)C,/,130,?,7,155,156*[activator],-1,98,80,95,95,74,
CCOc1ccc(-c2nn(-c3ccccc3)cc2/C=C2\SC(N)=NC2=O)cc1C,20,12*,16*,-2,1.8*,22*,3,102,101,103,101,103,
O=C(COc1ccc(Br)cc1)Nc1ccc(Cc2ccncc2)cc1,20,101,101,8,103,100,/,/,/,/,/,/,
Cn1c(N)c(Sc2ccc(F)cc2)c(=O)n(C)c1=O,16,100,102,10,106,106,/,/,/,/,/,/,
CCn1c(Cc2ccccc2)nnc1SCC(=O)Nc1ccc(C)cc1,16,100,100,5,108,97,/,/,/,/,/,/,
N#C/C(=C1\CCCN1)c1nc2ccccc2c(=O)[nH]1,31,100,100,15,102,100,/,/,/,/,/,/,
CN1CCN(/C(=N\O)c2nonc2N)CC1,24,103,97,5,108,99,/,/,/,/,/,/,
O=c1[nH]c2ccc(NC(=S)Nc3ccc(F)cc3)cc2[nH]1,/,106,?,7,102,107,/,/,/,/,/,/,
CC(=O)OCC(=O)Nc1ccc([N+](=O)[O-])cc1Cl,21,103,106,8,104,102,/,/,/,/,/,/,
SMILES,GSH fluor,RGS8-Gao,RGS7-Gao reg,Avidin bead fluor,RGS16-Gao,RGS4-Gao reg,Biotin-avidin,RGS8-Gao single,RGS7-Gao single,RGS16-Gao single,RGS4-Gao confirm,RGS19-Gao conf,others
COc1cccc(COc2cc3ccccc3nc2C)c1,16,97,90,19,88,92,/,/,/,/,/,/,
COc1ccc(CCNCc2ccc(OCC(=O)N3CCCCC3)c(OC)c2)cc1OC,23,104,103,9,108,103,/,/,/,/,/,/,
O=C(O)CC(=O)Nc1ccccc1C(=O)O,31,98,94,12,97,97,/,/,/,/,/,/,
NC1=NC(=O)CC(C(=O)NCCc2ccccc2)S1 (configuration not stated),10,3.8*,-29*,/,-73*,-82*,-2,115,161*[activator],130*[activator],137*[activator],326*[activator],
CSC1=NC(=O)/C(=C\c2cccc3ccccc23)S1,11,97,223*[activator],200*,113,124,-1,101,98,99,97,95,RGS4-Gao HTS=124*
CCc1nnc(SCc2ccc(OC)c(Br)c2)n1N,24,44*,35*,15,33,40*,-2,105,101,110,101,104,
COCCCNC(=O)c1ccccc1Oc1ccccc1,15,100,97,7,100,97,/,/,/,/,/,/,
COc1cc(CN2CCC(C(=O)N3CCN(c4ccccc4F)CC3)CC2)cc(OC)c1OC,35,100,99,8,102,100,/,/,/,/,/,/,
